# Measured values: paper PMC10313818
# Legend:
# [1] = target: 60 kDa heat shock protein, mitochondrial (UniProt P10809); assay: cross-link between two proteins; cross-linking mass spectrometry
# ADP/ATP translocase 3 = ADP/ATP translocase 3 (UniProt P12236); assay: cross-link between two proteins; co-fractionation; cross-linking mass spectrometry
# ADP/ATP translocase 3, sequence (P12236 whole entry): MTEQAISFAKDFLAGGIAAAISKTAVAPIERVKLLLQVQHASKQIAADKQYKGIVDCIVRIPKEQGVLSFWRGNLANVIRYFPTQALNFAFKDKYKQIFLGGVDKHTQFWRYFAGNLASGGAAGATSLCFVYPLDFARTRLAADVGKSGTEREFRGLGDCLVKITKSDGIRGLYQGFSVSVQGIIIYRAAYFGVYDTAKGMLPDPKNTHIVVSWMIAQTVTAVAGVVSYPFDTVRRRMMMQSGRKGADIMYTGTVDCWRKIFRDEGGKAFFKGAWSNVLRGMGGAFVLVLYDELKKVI
substance,measurement,setting,value
"Putative GTP-binding protein 6, O43824",listed as a hit,[1],yes
"ADP/ATP translocase 2, P05141",listed as a hit,ADP/ATP translocase 3,yes
